Experimental data as given in PubChem BioAssay (NCI).
This is part of a sample that, as a whole, favours compounds with a hit. Of some 79,000 tested, about 15% had one in any assay. Activity calls are given as the source filed them. Cut-off read from the data, not from the text of the source: active = growth inhibition above about 70%; inactive = the rest.

What was measured:
[1] = NCI Yeast Anticancer Drug Screen. Data for the rad50 strain (AID 155);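 note: 0% = growth of vehicle-only cultures of the same strain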; settings: S. cerevisiae rad50 strain growth inhibition, active compounds read high
In short: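 Compounds were tested on a yeast strain with an engineered DNA damage repair alteration; the reported value is growth inhibition normalised to vehicle treatment.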

[2] = NCI Yeast Anticancer Drug Screen. Data for the sgs1 mgt1 strain (AID 161);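 note: 0% = growth of cultures given vehicle only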; settings: S. cerevisiae sgs1 mgt1 strain, active compounds read high
In short: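 Yeast cells carrying a defined DNA-repair defect were exposed to test compounds. Growth inhibition was measured relative to vehicle-treated controls.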

[3] = NCI Yeast Anticancer Drug Screen. Data for the cln2 rad14 strain (AID 165);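 note: 0% = growth equal to vehicle treated cultures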; settings: S. cerevisiae cln2 rad14 strain, active compounds read high
In short: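 Yeast strain cln2 rad14, bearing defects in cell cycle control and DNA repair, serves as the test system; values reflect growth inhibition compared with vehicle.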

[4] = NCI Yeast Anticancer Drug Screen. Data for the bub3 strain (AID 167); settings: S. cerevisiae bub3 mutant strain, active compounds read high
In short: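 Growth of a checkpoint-deficient yeast mutant is measured after compound exposure. Values represent inhibition relative to vehicle.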

[5] = NCI Yeast Anticancer Drug Screen. Data for the mlh1 rad18 strain (AID 175); settings: S. cerevisiae mlh1 rad18 strain growth inhibition, active compounds read high
In short: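 Steps: expose repair-defective yeast to compound; measure growth; express inhibition against vehicle-treated controls.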

[6] = NCI Yeast Anticancer Drug Screen. Data for the mec2-1 strain (AID 157); settings: S. cerevisiae mec2-1 strain, active compounds read high
In short: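 Using mec2-1 yeast: add compound, measure growth, express inhibition versus vehicle-treated cultures.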

[7] = at 5.0 µM (retest, dose inferred, filed as 0.5)
[8] = at 50.0 µM (retest, dose inferred, filed as 5.0)

Measured: growth inhibition

CCCCCCCCCCCCCCNCCC(=O)O
active: [1]; [8] 99% | [1]; at 50.0 µM 99.1% | [2]; [8] 98% | [2]; at 50.0 µM 99.1% | [3]; [8] 99% | [3]; at 50.0 µM 99.2% | [4]; [8] 99% | [4]; at 50.0 µM 99.3% | [5]; [8] 99% | [5]; at 50.0 µM 99.3%
inactive: [1]; [7] -8% | [2]; [7] 2% | [3]; [7] -8% | [4]; [7] -6% | [5]; [7] -13%

COC(=O)C(=Cc1c[nH]c2ccccc12)C(=O)OC
inactive: [1]; [7] -12% | [1]; [8] 0% | [1]; at 50.0 µM 11.6% | [2]; [7] -1% | [2]; [8] -6% | [2]; at 50.0 µM 4.55% | [3]; [7] -1% | [3]; [8] -4% | [3]; at 50.0 µM 16.3% | [4]; [7] -3% | [4]; [8] 2% | [4]; at 50.0 µM 10.6% | [5]; [7] -18% | [5]; [8] -17% | [5]; at 50.0 µM 10.8%

CC[C@@H](C(=O)[C@@H](C)[C@@H](O)[C@H](C)CCc1ccc(C)c(O)c1C(=O)O)[C@H]1O[C@](CC)([C@H]2CC[C@](O)(CC)[C@H](C)O2)C[C@@H]1C
active: [1]; [8] 97% | [1]; at 50.0 µM 89.7% | [2]; [8] 98% | [2]; at 50.0 µM 91% | [3]; [7] 71% | [3]; [8] 99% | [3]; at 50.0 µM 87.8% | [4]; [8] 98% | [4]; at 50.0 µM 88.9% | [5]; [8] 98% | [5]; at 50.0 µM 89.3%
inactive: [1]; [7] 36% | [2]; [7] 38% | [4]; [7] 65% | [5]; [7] 35%

O=C1CCS(=O)(=O)c2ccccc21
active: [1]; [8] 100% | [1]; at 50.0 µM 91.2% | [6]; [8] 99% | [2]; [8] 99% | [4]; [8] 99% | [5]; [8] 99%
inactive: [1]; [7] 21% | [6]; [7] -2% | [6]; at 50.0 µM 65.4% | [2]; [7] 24% | [2]; at 50.0 µM 57.7% | [4]; [7] 34% | [4]; at 50.0 µM 33.4% | [5]; [7] 36% | [5]; at 50.0 µM 64%

COc1ccc(C(=O)C(CN2CCOCC2)CN2CCOCC2)cc1
active: [1]; at 50.0 µM 96.2% | [2]; at 50.0 µM 97.7% | [3]; at 50.0 µM 92.3% | [4]; at 50.0 µM 95.7% | [5]; at 50.0 µM 97.2%
inactive: [1]; [7] 11% | [1]; [8] -10% | [2]; [7] 23% | [2]; [8] -6% | [3]; [7] 11% | [3]; [8] -11% | [4]; [7] 10% | [4]; [8] -5% | [5]; [7] 18% | [5]; [8] -2%

C=C1CC[C@@H](Br)C(C)(C)[C@]12CCC(C)(O)C(Cl)C2 (stereo not given in full)
inactive: [6]; [7] 16% | [6]; [8] 30% | [2]; [7] 10% | [2]; [8] 44% | [3]; [7] 31% | [3]; [8] 44% | [4]; [7] 6% | [5]; [7] -25% | [5]; [8] 41%
active: [6]; at 50.0 µM 93.5% | [2]; at 50.0 µM 92.2% | [3]; at 50.0 µM 90.9% | [4]; [8] 72% | [4]; at 50.0 µM 92% | [5]; at 50.0 µM 91%

CC(=O)N(O)c1ccc2c(c1)Cc1cc(F)ccc1-2
active: [1]; [7] 75% | [1]; at 50.0 µM 97% | [2]; at 50.0 µM 97.1% | [3]; at 50.0 µM 92.5% | [4]; [8] 80% | [4]; at 50.0 µM 97.8% | [5]; at 50.0 µM 96.5%
inactive: [1]; [8] 37% | [2]; [7] 65% | [2]; [8] 35% | [3]; [7] 45% | [3]; [8] 21% | [4]; [7] -14% | [5]; [7] 49% | [5]; [8] 57%

Cc1ccc(S(=O)(=O)C2C=CC=CC=C2)cc1
active: [6]; at 50.0 µM 86% | [2]; [8] 77% | [4]; at 50.0 µM 71% | [5]; [8] 87% | [5]; at 50.0 µM 82%
inactive: [6]; [7] -51% | [6]; [8] 54% | [2]; [7] -64% | [2]; at 50.0 µM 14.7% | [3]; [7] -62% | [3]; [8] 42% | [3]; at 50.0 µM 52% | [4]; [7] -71% | [4]; [8] 66% | [5]; [7] -140%

Cn1c(=S)c2[nH]c(=S)[nH]c2n(C)c1=O
inactive: [3]; [8] 47%
active: [6]; [7] 91% | [6]; [8] 92% | [6]; at 50.0 µM 96.7% | [2]; [7] 94% | [2]; [8] 96% | [2]; at 50.0 µM 96.7% | [3]; [7] 78% | [3]; at 50.0 µM 80.3% | [4]; [7] 91% | [4]; [8] 89% | [4]; at 50.0 µM 96.7% | [5]; [7] 92% | [5]; [8] 93% | [5]; at 50.0 µM 97.2%

O=C1Nc2c(Cl)cc(Cl)cc2/C1=N/N=C/c1ccccc1O
inactive: [6]; [7] 13% | [6]; [8] 42% | [6]; at 50.0 µM 17.1% | [2]; [7] 10% | [2]; [8] 41% | [3]; [7] 15% | [3]; [8] 48% | [4]; [7] 18% | [4]; [8] 54% | [5]; [7] 15%
active: [2]; at 50.0 µM 87.2% | [3]; at 50.0 µM 89.8% | [4]; at 50.0 µM 88.2% | [5]; [8] 72% | [5]; at 50.0 µM 91%
